This is part of a sample that, as a whole, favours compounds with a hit. Of some 79,000 tested, about 15% had one in any assay. Calls of active or inactive are those of the source. Rule as the data show it: active = growth inhibition above about 70%; inactive = the rest.

In PubChem BioAssay (NCI) one finds growth inhibition data, which are given here for 6 compounds.

Assay [1] is described as follows: NCI Yeast Anticancer Drug Screen. Data for the rad50 strain (AID 155).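 Also: 0% = growth of vehicle-only cultures of the same strain.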 To be noted: S. cerevisiae rad50 strain growth inhibition, stronger effect = higher value. The procedure, abridged: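 Relative growth inhibition (compound vs vehicle) was measured in yeast with a defined repair-gene alteration.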
Assay [2] is described as follows: NCI Yeast Anticancer Drug Screen. Data for the mec2-1 strain (AID 157). The settings on record: S. cerevisiae mec2-1 strain, stronger effect = higher value. In a few lines: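 Vehicle-treated cultures served as reference for growth inhibition of compound-exposed mec2-1 yeast.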
The nature of assay [3]: NCI Yeast Anticancer Drug Screen. Data for the sgs1 mgt1 strain (AID 161).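 Also: 0% = growth of cultures given vehicle only.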 The settings on record: S. cerevisiae sgs1 mgt1 strain, stronger effect = higher value. The procedure, abridged:
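Read-out: growth inhibition vs vehicle controls. Cells: mutant yeast strain deficient in DNA damage repair.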

A short description of assay [4]: NCI Yeast Anticancer Drug Screen. Data for the cln2 rad14 strain (AID 165).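 Also: 0% = growth equal to vehicle treated cultures.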 To be noted: S. cerevisiae cln2 rad14 strain, stronger effect = higher value. The procedure, abridged:
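Each compound was tested on cln2 rad14 yeast. Inhibition of growth was calculated against vehicle-exposed controls.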

Assay [5] can be described thus: NCI Yeast Anticancer Drug Screen. Data for the bub3 strain (AID 167). To be noted: S. cerevisiae bub3 mutant strain, stronger effect = higher value. In a few lines: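 Screening used yeast with an engineered genetic alteration affecting cell cycle control. Compound-exposed cultures were compared with vehicle cultures, and reduced growth was taken as inhibition.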
Assay [6] is described as follows: NCI Yeast Anticancer Drug Screen. Data for the mlh1 rad18 strain (AID 175). To be noted: S. cerevisiae mlh1 rad18 strain growth inhibition, stronger effect = higher value. The procedure, abridged:
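Vehicle-treated cultures served as the reference for growth inhibition in a yeast strain carrying DNA damage repair alterations exposed to each compound.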

[7] abbreviates: at 5.0 µM (retest, dose inferred, filed as 0.5).
[8] abbreviates: at 50.0 µM (retest, dose inferred, filed as 5.0).

On to `CCOC(=O)C(Cc1ccccc1[N+](=O)[O-])C(=O)OCC`, for which the growth inhibition was -5% (inactive) in assay [1] (setting [7]); -33% (inactive) in assay [1] (setting [8]); 5.4% (inactive) in assay [1] (at 50.0 µM); -27% (inactive) in assay [2] (setting [7]); -5% (inactive) in assay [2] (setting [8]); -3.7% (inactive) in assay [2] (at 50.0 µM). Also, the growth inhibition in assay [3] (setting [7]) is -21% (inactive); in assay [3] (setting [8]), 3% (inactive); in assay [3] (at 50.0 µM), 28.6% (inactive); in assay [4] (setting [7]) it was 17% (inactive); in assay [4] (setting [8]), 10% (inactive); in assay [4] (at 50.0 µM), 7.75% (inactive). Besides, the growth inhibition was 30% (inactive) in assay [5] (setting [7]); 3% (inactive) in assay [5] (setting [8]); 44.6% (inactive) in assay [5] (at 50.0 µM); 0% (inactive) in assay [6] (setting [7]); -22% (inactive) in assay [6] (setting [8]); 20.5% (inactive) in assay [6] (at 50.0 µM).

In the case of `Clc1c(C(Cl)(Cl)Cl)nsc1N1CCCCC1`, the growth inhibition in assay [1] (setting [7]) was 17% (inactive); in assay [1] (setting [8]) it was 58% (inactive); in assay [1] (at 50.0 µM), 50.6% (inactive); in assay [2] (setting [7]) it was 16% (inactive); in assay [2] (setting [8]) it was 51% (inactive); in assay [2] (at 50.0 µM), 23.1% (inactive). The growth inhibition in assay [3] (setting [7]) is -3% (inactive); in assay [3] (setting [8]), 39% (inactive); in assay [3] (at 50.0 µM), 33.1% (inactive); in assay [4] (setting [7]), 17% (inactive); in assay [4] (setting [8]) it was 10% (inactive); in assay [4] (at 50.0 µM) it was 28% (inactive). Besides, the growth inhibition is 1% (inactive) in assay [5] (setting [7]); 18% (inactive) in assay [5] (setting [8]); 51.4% (inactive) in assay [5] (at 50.0 µM); 18% (inactive) in assay [6] (setting [7]); 84% (active) in assay [6] (setting [8]); 46.7% (inactive) in assay [6] (at 50.0 µM).

On to `CC(C)CCCC(C)C1CCC2C3CC=C4CC([n+]5cccc6ccccc65)CCC4(C)C3CCC12C` (stereo not drawn), for which the growth inhibition was 78% (active) in assay [1] (setting [7]); 90% (active) in assay [1] (setting [8]); 93.3% (active) in assay [1] (at 50.0 µM); 11% (inactive) in assay [2] (setting [7]); 92% (active) in assay [2] (setting [8]); 95.4% (active) in assay [2] (at 50.0 µM). Besides, the growth inhibition in assay [3] (setting [7]) was 60% (inactive); in assay [3] (setting [8]), 50% (inactive); in assay [3] (at 50.0 µM), 94.8% (active); in assay [4] (setting [7]), 39% (inactive); in assay [4] (setting [8]), 91% (active); in assay [4] (at 50.0 µM), 68% (inactive). The growth inhibition in assay [5] (setting [7]) was 74% (active); in assay [5] (setting [8]), 89% (active); in assay [5] (at 50.0 µM), 92.2% (active); in assay [6] (setting [7]), 74% (active); in assay [6] (setting [8]), 89% (active); in assay [6] (at 50.0 µM), 95.2% (active).

Take `C=C1C(=O)OC2C[C@@]3(C)CCC[C@H](C)C3=CC12` (stereo partly drawn) (tested in a mixture with another compound): the growth inhibition was 15% (inactive) in assay [1] (setting [7]); 97% (active) in assay [1] (setting [8]); 85.2% (active) in assay [1] (at 50.0 µM); 32% (inactive) in assay [2] (setting [7]); 99% (active) in assay [2] (setting [8]); 93% (active) in assay [2] (at 50.0 µM). For the same compound, the growth inhibition in assay [3] (setting [7]) was 27% (inactive); in assay [3] (setting [8]), 99% (active); in assay [3] (at 50.0 µM), 93.1% (active); in assay [4] (setting [7]), 19% (inactive); in assay [4] (setting [8]) it was 79% (active); in assay [4] (at 50.0 µM) it was 60.5% (inactive). For the same compound, the growth inhibition is 5% (inactive) in assay [5] (setting [7]); 97% (active) in assay [5] (setting [8]); 92.5% (active) in assay [5] (at 50.0 µM); 23% (inactive) in assay [6] (setting [7]); 98% (active) in assay [6] (setting [8]); 89.2% (active) in assay [6] (at 50.0 µM).

On to `CC(=O)Nc1ccc(S(=O)(=O)N(CCO)CCO)cc1`, for which the growth inhibition was -2% (inactive) in assay [1] (setting [7]); -4% (inactive) in assay [1] (setting [8]); 15.2% (inactive) in assay [1] (at 50.0 µM); -12% (inactive) in assay [2] (setting [7]); -5% (inactive) in assay [2] (setting [8]); 98.5% (active) in assay [2] (at 50.0 µM). For the same compound, the growth inhibition in assay [3] (setting [7]) is -12% (inactive); in assay [3] (setting [8]), -4% (inactive); in assay [3] (at 50.0 µM), 40.5% (inactive); in assay [4] (setting [7]) it was 0% (inactive); in assay [4] (setting [8]) it was 1% (inactive); in assay [4] (at 50.0 µM), 57% (inactive). For the same compound, the growth inhibition in assay [5] (setting [7]) was -7% (inactive); in assay [5] (setting [8]), 1% (inactive); in assay [5] (at 50.0 µM) it was 80.7% (active); in assay [6] (setting [7]), -20% (inactive); in assay [6] (setting [8]), -9% (inactive); in assay [6] (at 50.0 µM), 91.2% (active).

As for `O=[N+]([O-])Cc1cnc2nncn2n1`, the growth inhibition is -6% (inactive) in assay [1] (setting [7]); 96% (active) in assay [1] (setting [8]); 86.3% (active) in assay [1] (at 50.0 µM); -9% (inactive) in assay [2] (setting [7]); 97% (active) in assay [2] (setting [8]); 98.4% (active) in assay [2] (at 50.0 µM). Further, the growth inhibition in assay [3] (setting [7]) is 2% (inactive); in assay [3] (setting [8]) it was 96% (active); in assay [3] (at 50.0 µM), 99.2% (active); in assay [4] (setting [7]), 2% (inactive); in assay [4] (setting [8]), 53% (inactive); in assay [4] (at 50.0 µM), 24.2% (inactive). Also, the growth inhibition in assay [5] (setting [7]) is -27% (inactive); in assay [5] (setting [8]), 99% (active); in assay [5] (at 50.0 µM), 38.5% (inactive); in assay [6] (setting [7]) it was -12% (inactive); in assay [6] (setting [8]) it was 97% (active); in assay [6] (at 50.0 µM) it was 87.5% (active).
